# According to PubChem BioAssay (Tox21):
# “And” between values parts separate entries of the source, which are not always exact repeats. Equal entries are not always repeated. Inconclusive results are not listed. Entries that show only a call come without a potency. More than one record can exist for a structure, and the calls need not agree. The source made the active and inactive calls. Unless noted, the call rests on the fitted dose curve; in most records, active means well fitted curve in the direction sought with a large enough effect in the repeat runs; inconclusive means weak or mixed curves; inactive means no such curve, though single readings can be large; an effect the other way counts as inactive or inconclusive.
# Tests used:
# [1] = qHTS assay to identify small molecule agonists of the androgen receptor (AR) signaling pathway in the presence of an antagonist - cell viability counter screen (AID 1259379); further: nearly all actives have a fitted effect of over 25% in size; further: potency means the concentration at half of the fitted maximal effect
# Procedure, shortened: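 Cytotoxicity counter-screen run in the same wells as the nilutamide-challenged (3.0 µM final) AR agonist assay in MDA-kb2 cells. Compounds tested at 15 concentrations for 16 h, 37 °C without CO2; CellTiter-Fluor fluorescence read.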
# [2] = qHTS assay to identify small molecule agonists of the estrogen receptor beta (ER-beta) signaling pathway - cell viability counter screen (AID 1259380); further: nearly all actives have a fitted effect of over 30% in size; further: potency means the concentration at half of the fitted maximal effect
# Procedure, shortened: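 Cell viability counter screen: CellTiter-Glo luminescence (30 min, room temperature) measured in the same wells as the beta-lactamase readout, after 16 hr compound exposure at 37C of ER-beta-bla HEK293T cells in 2% charcoal-stripped FBS medium.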
# [3] = target: Androgen receptor (Homo sapiens) (UniProt P10275); assay: qHTS assay to identify small molecule agonists of the androgen receptor (AR) signaling pathway in the presence of an antagonist (AID 1259381; calls by dose curve; further: nearly all actives have a fitted effect of over 15% in size)
# Procedure, shortened: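 Agonist-mode confirmation run against 3.0 uM final nilutamide: compounds titrated at 15 concentrations onto MDA-kb2 MMTV-luciferase reporter cells. Luminescence measured with ONE-Glo following 16 hr incubation, 37C, 0% CO2.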
# [4] = target: Estrogen receptor (Homo sapiens) (UniProt P03372); assay: qHTS assay to identify small molecule agonists of the estrogen receptor alpha (ER-alpha) signaling pathway in the presence of an antagonist (AID 1259383; calls by dose curve; further: top concentration of the series differs between compounds; nearly all actives have a fitted effect of over 15% in size)
# Procedure, shortened: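 Agonist-mode confirmation run in the presence of 10.0nM (final) ICI-182,780 antagonist. The reporter was ERE-driven luciferase in VM7Luc4E2 cells, grown in charcoal-stripped serum. Cells were exposed to 15-concentration compound series for 22hr, then ONE-Glo luminescence was read.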
# [5] = qHTS assay to identify small molecule agonists or antagonists of the thyroid stimulating hormone receptor (TSHR) signaling pathway - wild type cell line counter screen (AID 1259384; calls by dose curve)
# Procedure, shortened: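 Counter screen in untransfected Hek293: compounds (15-point titration, triplicate) plus phosphodiesterase inhibitor Ro20-1724 added after 18 h plating; 30 min RT. Intracellular cAMP via competitive d2/cryptate immunoassay, 1 h incubation.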
# [6] = target: Thyrotropin receptor (Homo sapiens) (UniProt P16473); assay: qHTS assay to identify small molecule antagonists of the thyroid stimulating hormone receptor (TSHR) signaling pathway (AID 1259385; calls by dose curve; further: nearly all actives have a fitted effect of over 20% in size; further: potency means the concentration at half of the fitted maximal effect)
# Procedure, shortened: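 Antagonist mode: compound-treated TSHR-expressing HEK293 cells were stimulated with 1.5 ng/mL TSH (final) in presence of Ro20-1724 for 30 min at RT. HTRF cAMP detection after 1 h; each compound tested at 15 concentrations, triplicate.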
# [7] = qHTS assay to identify small molecule agonists of the estrogen receptor alpha (ER-alpha) signaling pathway in the presence of an antagonist - cell viability counter screen (AID 1259386); further: nearly all actives have a fitted effect of over 30% in size; further: potency means the concentration at half of the fitted maximal effect
# Procedure, shortened: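 Compounds tested at 15 concentrations for 22 h at 37C alongside 10.0nM (final) ICI-182,780 antagonist, in VM7Luc4E2 cells grown in phenol red-free, charcoal-stripped medium. Viability read by CellTiter-Fluor fluorescence after 1 h reagent incubation.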
# [8] = target: Progesterone receptor (Homo sapiens) (UniProt P06401); assay: qHTS assay to identify small molecule agonists of the progesterone receptor (PR) signaling pathway (AID 1346784; calls by dose curve; further: nearly all actives have a fitted effect of over 30% in size)
# Procedure, shortened: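 The screen uses PR-UAS-bla HEK 293T cells in charcoal-stripped serum (2%). Compounds are applied for 16 hr at 37C after a 6 hr pre-incubation, and reporter activity is detected with a FRET beta-lactamase substrate after 2 hr at room temperature.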
# [9] = target: Progesterone receptor (Homo sapiens) (UniProt P06401); assay: qHTS assay to identify small molecule antagonists of the progesterone receptor (PR) signaling pathway (AID 1346795; active means well fitted inhibition curve with a large enough effect in the signal ratio in the repeat runs, not every such curve was filed as active; the % refers to the signal ratio; further: potency means the concentration at half of the fitted maximal effect)
# Procedure, shortened: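 After 6 hr plating at 37C in 2% stripped-serum medium, PR-UAS-bla HEK293T cells got compounds, then 1 nM R5020. Sixteen hours later, LiveBLAzer substrate was applied for 2 hr at room temperature and fluorescence was recorded.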
# [10] = qHTS assay to identify small molecule antagonists of the progesterone receptor (PR) signaling pathway - cell viability counter screen (AID 1346798); further: nearly all actives have a fitted effect of over 50% in size; further: potency means the concentration at half of the fitted maximal effect
# Procedure, shortened: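 Viability was determined by ATP-based luminescence (CellTiter-Glo) in PR-UAS-bla HEK293T cells cultured in 2% charcoal-stripped serum and incubated 16 hr with compounds under R5020 stimulation.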
# [11] = qHTS assay to identify small molecule agonists of the progesterone receptor (PR) signaling pathway - cell viability counter screen (AID 1346799; calls by dose curve; further: nearly all actives have a fitted effect of over 45% in size; further: potency means the concentration at half of the fitted maximal effect)
# Procedure, shortened: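 Viability was scored by ATP luminescence (CellTiter-Glo, 30 min, room temperature) in the same wells used for the reporter readout, after 16 hr compound exposure of PR-UAS-bla HEK293T cells.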
# [12] = qHTS assay to identify small molecule antagonists of the TGF-beta/Smad signaling pathway - cell viability counter screen (AID 1346824); further: nearly all actives have a fitted effect of over 50% in size; further: potency means the concentration at half of the fitted maximal effect
# Procedure, shortened: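 Cytotoxicity counter-screen run in the same wells as the beta-lactamase Smad reporter read: CellTiter-Glo luminescence after 30 min at room temperature. HEK 293T SBE-bla cells had 5 hr compound exposure at 37 C with TGF-beta1 (0.25 ng/mL stock).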
# [13] = qHTS assay to identify small molecule agonists of the TGF-beta/Smad signaling pathway - cell viability counter screen (AID 1346829); further: nearly all actives have a fitted effect of over 45% in size; further: potency means the concentration at half of the fitted maximal effect
# Procedure, shortened: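 Here the cytotoxicity of library compounds is measured in SBE-bla HEK 293T cells treated for 5 hr, using CellTiter-Glo added to wells already read for the beta-lactamase reporter.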
# [14] = target: Thyrotropin-releasing hormone receptor (Homo sapiens) (UniProt P34981); assay: qHTS assay to identify small molecule antagonists of the thyrotropin-releasing hormone receptor (TRHR) signaling pathway (AID 1346877; active means well fitted inhibition curve with a large enough effect in the repeat runs, not every such curve was filed as active; further: potency means the concentration at half of the fitted maximal effect)
# Procedure, shortened: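 Antagonist mode: after a 5 min room-temperature compound exposure, cells were stimulated with 1 nM (final) TRH. Dye-loaded TRHR-HEK293 cells were used, and calcium-dependent fluorescence was followed for 3 min, with 15-point titrations run in triplicate.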
# [15] = target: Thyrotropin-releasing hormone receptor (Homo sapiens) (UniProt P34981); assay: qHTS assay to identify small molecule agonists of the thyrotropin-releasing hormone receptor (TRHR) signaling pathway (AID 1346891; calls by dose curve;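 further: HEK293 cells expressing TRHR with calcium dye readout; series mostly up to about 58 µM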)
# Procedure, shortened: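 Kinetic fluorescence (3 min, 1 s intervals) reported intracellular calcium after compound transfer onto TRHR-Hek293 cells pre-loaded with dye for 2 h at 37 °C.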
# [16] = Human pregnane X receptor (PXR) small molecule agonists, qHTS cell viability counter screen (AID 1346977); further: nearly all actives have a fitted effect of over 50% in size; further: potency means the concentration at half of the fitted maximal effect
# Procedure, shortened: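 HepG2 cells stably carrying the PXR-Luc reporter are cultured with 5% charcoal-stripped FBS and treated with compounds for 24hr. CellTiter-Fluor is added at 23hr and fluorescence is read after 1hr.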
# [17] = qHTS assay to identify small molecule antagonists of the estrogen receptor beta (ER-beta) signaling pathway - cell viability counter screen (AID 1259382); further: nearly all actives have a fitted effect of over 55% in size; further: potency means the concentration at half of the fitted maximal effect
# Procedure, shortened: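 Cytotoxicity was measured in the same wells by CellTiter-Glo luminescence after 30 min at room temperature. Cells were ER-beta-bla HEK293T in charcoal-stripped serum, given compound together with 1 nM E2 and incubated 16 h at 37C.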
# [18] = qHTS assay to identify small molecule agonists of the TGF-beta/Smad signaling pathway (AID 1346859; active means well fitted activation curve with a large enough effect in the signal ratio in the repeat runs, not every such curve was filed as active; the % refers to the signal ratio; further: series mostly up to about 77 µM)
# Procedure, shortened: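 Dual-wavelength fluorescence (460/530 nm emission) quantified beta-lactamase expression under the Smad binding element in HEK 293T cells following 5 hr compound treatment at 37 C.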
# Estrogen receptor (Homo sapiens), sequence (P03372 whole entry, looked up): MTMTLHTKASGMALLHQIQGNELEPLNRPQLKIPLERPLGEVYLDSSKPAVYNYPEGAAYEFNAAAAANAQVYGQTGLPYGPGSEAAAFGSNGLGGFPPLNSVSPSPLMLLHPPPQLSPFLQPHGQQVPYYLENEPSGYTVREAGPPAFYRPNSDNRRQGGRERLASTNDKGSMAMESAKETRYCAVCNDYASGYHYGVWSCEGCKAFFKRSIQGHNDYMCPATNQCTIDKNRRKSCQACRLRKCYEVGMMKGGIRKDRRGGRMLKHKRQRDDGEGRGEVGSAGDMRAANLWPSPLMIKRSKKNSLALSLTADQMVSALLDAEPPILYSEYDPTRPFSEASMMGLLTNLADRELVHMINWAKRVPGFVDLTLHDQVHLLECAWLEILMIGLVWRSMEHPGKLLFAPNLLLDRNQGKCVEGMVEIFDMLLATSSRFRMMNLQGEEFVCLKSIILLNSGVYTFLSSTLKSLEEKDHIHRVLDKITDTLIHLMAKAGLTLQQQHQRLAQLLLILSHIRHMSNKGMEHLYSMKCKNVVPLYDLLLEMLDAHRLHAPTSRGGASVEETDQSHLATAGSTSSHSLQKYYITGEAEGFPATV
# Androgen receptor (Homo sapiens), sequence (P10275 whole entry, looked up): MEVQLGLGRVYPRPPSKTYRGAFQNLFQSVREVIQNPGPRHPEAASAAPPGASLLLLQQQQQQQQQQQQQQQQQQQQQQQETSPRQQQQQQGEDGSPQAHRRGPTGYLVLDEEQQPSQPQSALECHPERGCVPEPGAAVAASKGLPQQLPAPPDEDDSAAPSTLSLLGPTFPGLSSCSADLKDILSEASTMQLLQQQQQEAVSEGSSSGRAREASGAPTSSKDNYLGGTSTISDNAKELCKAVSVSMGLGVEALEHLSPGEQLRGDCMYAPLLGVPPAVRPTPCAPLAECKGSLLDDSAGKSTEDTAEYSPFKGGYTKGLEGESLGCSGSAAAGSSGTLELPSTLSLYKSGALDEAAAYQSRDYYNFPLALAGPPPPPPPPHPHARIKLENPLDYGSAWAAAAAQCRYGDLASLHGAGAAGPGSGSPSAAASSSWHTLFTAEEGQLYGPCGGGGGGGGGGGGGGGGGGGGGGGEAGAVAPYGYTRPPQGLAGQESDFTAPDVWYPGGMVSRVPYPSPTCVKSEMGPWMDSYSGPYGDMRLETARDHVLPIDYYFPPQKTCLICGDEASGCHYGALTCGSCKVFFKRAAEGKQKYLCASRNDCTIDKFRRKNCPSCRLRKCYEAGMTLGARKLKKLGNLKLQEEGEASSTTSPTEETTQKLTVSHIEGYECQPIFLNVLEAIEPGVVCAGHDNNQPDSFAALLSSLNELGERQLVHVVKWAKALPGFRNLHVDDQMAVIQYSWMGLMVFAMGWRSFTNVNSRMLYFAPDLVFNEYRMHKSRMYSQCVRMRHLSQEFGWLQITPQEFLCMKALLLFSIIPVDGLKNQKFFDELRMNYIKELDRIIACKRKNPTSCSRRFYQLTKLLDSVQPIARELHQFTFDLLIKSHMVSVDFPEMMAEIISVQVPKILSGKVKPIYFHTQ
# Thyrotropin-releasing hormone receptor (Homo sapiens), sequence (P34981 whole entry, looked up): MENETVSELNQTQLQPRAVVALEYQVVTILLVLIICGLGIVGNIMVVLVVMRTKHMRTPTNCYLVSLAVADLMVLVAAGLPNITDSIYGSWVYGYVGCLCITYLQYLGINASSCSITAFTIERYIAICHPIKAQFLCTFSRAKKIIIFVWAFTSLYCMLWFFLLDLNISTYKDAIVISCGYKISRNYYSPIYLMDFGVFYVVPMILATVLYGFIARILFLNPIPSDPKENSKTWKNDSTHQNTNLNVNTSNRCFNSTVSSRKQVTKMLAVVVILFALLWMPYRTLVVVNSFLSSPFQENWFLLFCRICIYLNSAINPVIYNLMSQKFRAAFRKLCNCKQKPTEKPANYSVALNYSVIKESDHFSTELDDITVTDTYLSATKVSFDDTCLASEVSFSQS
# Thyrotropin receptor (Homo sapiens), sequence (P16473 whole entry, looked up): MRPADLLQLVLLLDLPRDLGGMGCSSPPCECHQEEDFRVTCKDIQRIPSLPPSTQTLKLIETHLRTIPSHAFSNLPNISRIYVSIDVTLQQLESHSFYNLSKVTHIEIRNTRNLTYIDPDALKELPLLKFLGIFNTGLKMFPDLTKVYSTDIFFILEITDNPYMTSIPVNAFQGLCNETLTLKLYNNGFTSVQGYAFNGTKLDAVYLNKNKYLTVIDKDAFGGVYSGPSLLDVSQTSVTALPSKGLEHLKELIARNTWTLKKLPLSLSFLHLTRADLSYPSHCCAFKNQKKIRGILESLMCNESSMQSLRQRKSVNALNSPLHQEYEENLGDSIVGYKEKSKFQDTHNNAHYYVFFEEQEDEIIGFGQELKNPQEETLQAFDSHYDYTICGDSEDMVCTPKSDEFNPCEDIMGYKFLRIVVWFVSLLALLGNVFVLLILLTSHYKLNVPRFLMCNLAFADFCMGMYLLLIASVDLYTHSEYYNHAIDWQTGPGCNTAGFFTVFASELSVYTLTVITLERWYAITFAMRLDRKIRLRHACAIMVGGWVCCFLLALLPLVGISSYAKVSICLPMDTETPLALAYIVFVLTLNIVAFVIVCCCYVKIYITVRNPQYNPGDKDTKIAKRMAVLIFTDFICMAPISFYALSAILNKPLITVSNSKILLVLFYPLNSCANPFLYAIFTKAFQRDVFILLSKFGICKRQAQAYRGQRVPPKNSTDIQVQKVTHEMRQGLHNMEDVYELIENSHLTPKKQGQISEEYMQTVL
# Progesterone receptor (Homo sapiens), sequence (P06401 whole entry, looked up): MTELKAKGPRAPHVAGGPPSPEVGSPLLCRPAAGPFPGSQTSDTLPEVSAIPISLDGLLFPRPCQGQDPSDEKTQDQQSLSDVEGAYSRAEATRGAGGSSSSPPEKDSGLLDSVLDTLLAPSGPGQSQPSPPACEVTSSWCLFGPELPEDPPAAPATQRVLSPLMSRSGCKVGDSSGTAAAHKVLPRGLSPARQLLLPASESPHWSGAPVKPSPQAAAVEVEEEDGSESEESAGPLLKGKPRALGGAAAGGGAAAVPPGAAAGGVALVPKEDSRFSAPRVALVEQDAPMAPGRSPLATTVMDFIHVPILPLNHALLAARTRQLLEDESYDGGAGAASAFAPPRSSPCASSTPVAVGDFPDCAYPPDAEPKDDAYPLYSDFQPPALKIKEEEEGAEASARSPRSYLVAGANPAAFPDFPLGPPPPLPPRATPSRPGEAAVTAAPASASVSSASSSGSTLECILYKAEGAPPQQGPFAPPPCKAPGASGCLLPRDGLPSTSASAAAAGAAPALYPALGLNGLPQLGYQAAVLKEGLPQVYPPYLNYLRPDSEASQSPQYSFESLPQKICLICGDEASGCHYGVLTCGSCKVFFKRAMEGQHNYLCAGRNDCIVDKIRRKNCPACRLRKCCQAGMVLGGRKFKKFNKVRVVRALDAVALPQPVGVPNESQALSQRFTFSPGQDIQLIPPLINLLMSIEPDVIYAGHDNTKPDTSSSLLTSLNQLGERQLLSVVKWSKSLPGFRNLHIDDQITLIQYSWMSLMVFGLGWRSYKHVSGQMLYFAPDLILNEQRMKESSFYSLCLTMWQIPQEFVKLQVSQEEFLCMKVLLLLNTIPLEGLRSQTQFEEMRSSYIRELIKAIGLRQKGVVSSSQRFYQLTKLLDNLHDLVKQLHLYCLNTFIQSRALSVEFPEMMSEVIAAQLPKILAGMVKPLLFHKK
SMILES,Potency [1],Potency [2],outcome [3],Potency [4],Potency [5],Potency [6],Potency [7],Potency [8],Potency [9],Potency [10],Potency [11],Potency [12],Potency [13],Potency [14],outcome [15],Potency [16],Potency [17],Potency [18]
O=C(O)c1nn(Cc2ccc(Cl)cc2Cl)c2ccccc12,inactive,27.1 µM (active) and 26.6 µM (active),inactive,inactive,inactive,inactive,inactive,inactive,inactive,inactive,inactive,inactive,inactive,inactive,inactive,inactive,,
CCCCOCC1CO1 (stereo not given),inactive,inactive,,,inactive,inactive,inactive,inactive,inactive,inactive,inactive,inactive,inactive,inactive,inactive,inactive,inactive,inactive
CCC(=O)Nc1ccc(Cl)c(Cl)c1,inactive,,inactive,,inactive,inactive,inactive,inactive,,inactive,inactive,inactive,inactive,inactive,inactive,inactive,inactive,inactive
C[C@]12CCC(=O)C=C1CC[C@@H]1[C@@H]2CC[C@@]2(C)[C@H]1CC[C@]2(C)O,inactive,inactive,,,inactive,inactive,inactive,,inactive,inactive,,inactive,inactive,inactive,inactive,inactive,inactive,inactive
C[N+](C)(C)CC(=O)O,inactive,inactive,,,,,inactive,inactive,inactive,inactive,inactive,inactive,inactive,,,inactive,inactive,inactive
CC1CC(=O)O1 (stereo not given),inactive,inactive,,,inactive,inactive,inactive,inactive,inactive,inactive,inactive,inactive,inactive,,,inactive,inactive,inactive
O=S(=O)(O)C(F)(F)C(F)(F)C(F)(F)C(F)(F)C(F)(F)C(F)(F)C(F)(F)C(F)(F)F,inactive,51.9 µM (active) and 48.6 µM (active),,,inactive,inactive,inactive,inactive,,29.2 µM (active) and 19.3 µM (active),41.2 µM (active) and inactive and 17.2 µM (active),inactive,inactive,,,inactive,46.2 µM (active) and inactive,inactive
Nc1ccc([N+](=O)[O-])cc1N,61.1 µM (active) and 30.6 µM (active),21.7 µM (active) and inactive,,,inactive,,48.5 µM (active) and 38.6 µM (active),inactive,,,inactive,inactive,inactive,inactive,inactive,22.4 µM (active) and 61.1 µM (active),inactive,inactive
O=C1C(Cl)=C(Cl)C(=O)c2ccccc21,48.7 µM (active) and 54.5 µM (active),27.4 µM (active) and 27.3 µM (active),,,,,43.4 µM (active) and 61.1 µM (active),inactive,48.6 µM (active),61.3 µM (active) and 61.1 µM (active),61.1 µM (active),49.1 µM (active) and 49 µM (active),49.1 µM (active) and 43.6 µM (active),21.4 µM (active) and 21.3 µM (active),inactive,39.8 µM (active),19.4 µM (active) and 30.6 µM (active),
[Cl-].[Cl-].[Cl-].[Fe+3],inactive,inactive,,,,,inactive,inactive,inactive,inactive,inactive,inactive,inactive,,,inactive,inactive,inactive
CCCCC(C#N)(Cn1cncn1)c1ccc(Cl)cc1 (stereo not given),inactive,,,,inactive,60.9 µM (active) and 54.5 µM (active),inactive,inactive,30.5 µM (active),inactive,inactive,inactive,inactive,inactive,inactive,inactive,inactive,inactive
CC(C)(C#N)N=NC(C)(C)C#N,inactive,inactive,,,inactive,inactive,inactive,inactive,inactive,inactive,inactive,inactive,inactive,inactive,inactive,inactive,inactive,inactive
CCOP(=S)(OCC)SCSC(C)(C)C,inactive,inactive,,inactive,inactive,,inactive,inactive,,48.6 µM (active),inactive,inactive,inactive,,,inactive,inactive,inactive
CCCCCCCCCC(CC)c1ccc(S(=O)(=O)O)cc1 (stereo not given),inactive,,,,,,inactive,,,30.9 µM (active) and 29.8 µM (active) and 27.3 µM (active),27 µM (active) [middle of 4 runs],inactive,inactive,,,inactive,,inactive
